Among the data in PubChem BioAssay (NCI) are growth values, retold here.

This is part of a sample that, as a whole, favours compounds with a hit. Of some 83,000 tested, about 20% had one in any assay.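 48-hour exposure, single concentration, 96-well plates; percent growth endpoint where 0 means no net growth. Active: below 10.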 A number with no mark means an inactive call. The source made the active and inactive calls.

This experiment concerns UACC-62 melanoma. Briefly: NCI-60 one-dose screen, 48 h (100 = growth as untreated, 0 = no growth, -100 = all killed). To be noted: 10 µM unless noted. The method, then:
Growth inhibition of the UACC-62 human tumor cell line is measured as a screen for anti-cancer activity. Cells are grown in 96 well plates and exposed to the test compound for 48 hours. Compounds are tested at a single concentration, which is 10^-5 M for most compounds. The reported endpoint is percent growth (GI% or GIPRCNT), where numbers from 0 - 100% represent growth inhibition, and numbers from -100% - 0 represent cell death. For example, a value of 40 represents 60% growth inhibition. A value of 0 means no net growth occurred over the course of the experiment. A value of -40 indicates 40% of cells at the beginning of the experiment died by the end of the experiment. A value of -100 means all cells are dead at the end of the experiment.
NCI-60 Human Tumor Cell Lines Screen was performed using the standard one-dose NCI protocol, which is described in more detail at https://dtp.cancer.gov/discovery_development/nci-60/default.htm.
Compounds with GIPRCNT values below 10 were considered active. Activity score was based on GIPRCNT using the following formula: […]
Score is 0 for GIPRCNT values of 100 or above, 50 for GIPRCNT values of 0, and 100 for GIPRCNT values of -100.
On to `CCC(=O)OC1=CN2C(=NC(c3ccc(N)cc3)=CC2c2cc(OC)c(OC)c(OC)c2)S1` (stereo not given), for which the growth is 78%. To `O=C(CSc1nc2ccccc2[nH]1)Nc1ccc(-c2nc3ccccc3s2)c(Cl)c1` belongs 49.3%. To `O=C(/C=C/c1cc(-c2ccc3c(c2)OCO3)n[nH]1)c1ccc2c(c1)OCO2` belongs 97.4%.

In the case of `CCN(CC)CCC(CNc1ccnc2cc(Cl)ccc12)c1ccccc1` (stereo not given), the growth is 57.6%. With `Cc1ccc2nc(Cl)cc(=O)n2c1`, the growth was 102%.

Consider `CC1=C(C#N)C(=O)NC(C)C1` (stereo not given), for which the growth was 104%. To `c1ccc(Nc2nc(Nc3ccccc3)nc(Nc3ccccc3)n2)cc1` belongs 83%. In the case of `OB(O)c1cccc(-c2nc3ccc4[nH]ncc4c3c3c2CCCC3)c1F`, the growth was 27.4%.

Take `CCN(CC)CCCC(C)Nc1c2ccc(Cl)cc2nc2cc(OC)c(OC)cc12` (stereo not given): the growth was -38% (active). With `O=C1/C(=C/c2ccccc2)CN(C(=O)CCN2CCC(=NO)CC2)C/C1=C\c1ccccc1`, the growth is -59.7% (active). To `CCC(=O)Oc1ccc(/C(=C(/C)Cc2cccc(OC)c2)c2ccc(OCCN(C)C)cc2)cc1` belongs 103%. To `O=c1c2sc3ncccc3c2nnn1-c1ccccc1` belongs 105%. To `COc1ccc(S(=O)(=O)Nc2cc(/C=C\c3cc(OC)c(OC)c(OC)c3)cc(OC)c2OC)cc1` belongs 46%; to `S=C(S)NCCc1c[nH]c2ccccc12`, 88.4%. As to `COc1ccc(N2CCN(Cc3cc(C(=O)/C=C/c4c[nH]c5ccccc45)ccc3O)CC2)cc1`, the growth is 101%. To `CC1(c2ccc(Cl)cc2)OC(=O)CC(=O)O1` belongs 102%; to `NC(=O)CCCN1C/C(=C\c2ccccc2)C(=O)c2ccccc21`, 87.2%. To `COc1ccc2c(c1)[nH]c(=O)c1c3cc(OC)ccc3cn21` belongs 41.9%; to `CC(=O)Nc1nc(N)nc(NC(C)=O)c1N=O`, 109%; to `C/C(=N/NC(=S)Nc1ccccc1)c1nc2ccc(Cl)cc2[nH]1`, -72.6% (active).

On to `CCCCN(CCCC)C(=O)CC`, for which the growth is 106%. To `O=C([O][Sn]([O]C(=O)c1ccccn1)([c]1ccccc1)[c]1ccccc1)c1ccccn1` belongs 83%.

With `NC1N=C(SCC(=O)N2CCN(c3cc4c(cc3F)c(=O)c(C(=O)O)cn4C3CC3)CC2)NC(=O)/C1=C/c1ccc(Cl)cc1` (stereo not given), the growth is 99.9%. For the compound `O=C1NN(C(=O)c2ccc(Cl)cc2)C(c2ccccc2)=N/C1=C\c1cn(-c2ccccc2)nc1-c1ccccc1`, the growth is 91%.

`O=S(=O)(NCCNc1nccc(-c2c(-c3cccc(O)c3)nc3sccn23)n1)c1ccc(F)cc1`: the growth was 16.7%.

As for `O=S(=O)(c1ccc(OCCO)cc1)c1ccc(OCCO)cc1`, the growth was 101%. To `O=C(O)/C=C/C(=O)c1ccc(Cl)cc1` belongs 109%; to `C=C[C@@H]1C[C@@H]2Cc3cc(F)ccc3N1O2`, 100%; to `CC(C)(C)n1cc(-c2ccnc(NCCCNS(=O)(=O)c3ccc(Cl)cc3)c2)c(-c2cccc(O)c2)n1`, -2.46% (active). To `COC(=O)c1cccc2c1N(C)c1c(cccc1C(=O)OC)CC2` belongs 98.7%; to `C=C1CCC2C3(C)COC(c4ccccc4)OC3CCC2(C)C1/C=C/C1=CCOC1=O` (stereo not given), 58.8%. To `O=C(Nc1ccc2c(c1)OCO2)C(=O)c1c[nH]c2cc(F)ccc12` belongs 22%.

Consider `CC(C)(C)OC(=O)NC(CSCc1ccccc1)C(=O)ON1C(=O)CCC1=O` (stereo not given), for which the growth was 112%. To `NC1=NC(SCc2ccccc2CCl)c2ncn(Cc3ccccc3CCl)c2N1` (stereo not given) belongs 34.2%. For the compound `Cc1nc2ncccc2nc1Nc1ccc(S(=O)(=O)Nc2cncs2)cc1`, the growth was 88.8%.

In the case of `COc1cc(/C=N\NC(=O)CN2CCN(c3cc4c(cc3F)c(=O)c(C(=O)N/N=C/c3cc(OC)c(OC)c(OC)c3)cn4C3CC3)CC2)cc(OC)c1OC`, the growth was -34.7% (active).

On to `Fc1ccc(CNCCNc2ncnc3c2cnn3-c2ccccc2)cc1`, for which the growth was 101%. To `COc1ccc(/C=C\c2cc(OC)c(OC)c(OC)c2)cc1OC(=O)c1cccc(Cn2cc(CCOC(=O)c3cccc(Cn4nnc5c4C(=O)c4ccccc4C5=O)c3)nn2)c1` belongs 45.7%; to `O=C(NS(=O)(=O)c1ccccc1)n1cc(-c2ccncc2)c(-c2ccc(Cl)c(O)c2)n1`, 59%.

Regarding `CCCN=C1NC(=O)/C(=C/c2nc(-c3ccc(OC)cc3)n3ccccc23)S1`, the growth is 93.1%.
